PubChem BioAssay (Tox21)
Records with an inconclusive call do not appear. Active and inactive are the calls of the source. Unless noted, the call rests on the fitted dose curve; in most records, active means well fitted curve in the direction sought with a large enough effect in the repeat runs; inconclusive means weak or mixed curves; inactive means no such curve, though single readings can be large; an effect the other way counts as inactive or inconclusive.

Columns and labels:
[1] = biological target: Aryl hydrocarbon receptor (Homo sapiens) (UniProt P35869); experiment: qHTS assay to identify small molecule that activate the aryl hydrocarbon receptor (AhR) signaling pathway (AID 743085);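 further: HG2L7.5c1 human HepG2 liver cells with stably integrated DRE-driven firefly reporter; series mostly up to about 70 µM; nearly all actives have a fitted effect of over 15% in size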
How it was run: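 Reporter assay in engineered HepG2 line HG2L7.5c1, whose plasmid carries twenty dioxin responsive elements upstream of firefly luciferase. Treatment lasted 24 h at 37C; ONE-Glo luminescence gauged induction.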

[2] = qHTS assay to identify small molecule that activate the aryl hydrocarbon receptor (AhR) signaling pathway - cell viability counter screen (AID 743086);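 further: HepG2 liver cells carrying the AhR DRE luciferase reporter; series mostly up to about 70 µM; nearly all actives have a fitted effect of over 45% in size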
How it was run: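 Cytotoxicity counter screen: CellTiter-Fluor signal (30 min, 37 C) in 4000 HepG2 cells/well carrying the DRE-luciferase reporter, following 24 h compound exposure at 37 C.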

[3] = biological target: Peroxisome proliferator-activated receptor gamma (Homo sapiens) (UniProt P37231); experiment: qHTS assay to identify small molecule agonists of the peroxisome proliferator-activated receptor gamma (PPARg) signaling pathway (AID 743094; active means well fitted activation curve with a large enough effect in the signal ratio in the repeat runs, not every such curve was filed as active; the % refers to the signal ratio)
How it was run: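 Following 5 h plating at 37C, PPARg-bla HEK293H cells receive compound or DMSO for 17 h; fluorescence intensity is recorded after LiveBLAzer B/G loading for 1 h at room temperature.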

[4] = qHTS assay to identify small molecule antagonists of the peroxisome proliferator-activated receptor gamma (PPARg) signaling pathway - cell viability counter screen (AID 743194); further: nearly all actives have a fitted effect of over 55% in size
How it was run: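 Viability was measured as CellTiter-Glo luminescence in GeneBLAzer PPARg UAS-bla HEK293H cells. These cells had been exposed 17 h at 37 C to compounds together with rosiglitazone at 50 nM final, with the beta-lactamase readout taken in the same wells.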

[5] = qHTS assay for small molecule agonists of the antioxidant response element (ARE) signaling pathway (AID 743202; active means well fitted activation curve with a large enough effect in the signal ratio in the repeat runs, not every such curve was filed as active; the % refers to the signal ratio)
How it was run: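 An ARE-responsive beta-lactamase gene stably integrated in HepG2 cells serves as reporter. After 5 h plating and 16 h compound incubation at 37 C, fluorescence of the B/G FRET substrate was measured.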

[6] = qHTS assay for small molecule activators of the heat shock response signaling pathway - cell viability counter screen (AID 743209); further: nearly all actives have a fitted effect of over 50% in size
How it was run: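 Counter screen for cytotoxicity in HeLa HSE-bla reporter cells. Treatment was 5 h at 37 C; viability was detected by luminescent ATP assay (CellTiter-Glo) in the same wells as the beta-lactamase read.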

[7] = qHTS assay for small molecule activators of the heat shock response signaling pathway (AID 743210; active means well fitted activation curve with a large enough effect in the signal ratio in the repeat runs, with a control signal flat, not every such curve was filed as active; the % refers to the signal ratio;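 further: HeLa cells with beta-lactamase reporter driven by heat shock elements; series mostly up to about 63 µM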)
How it was run: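 In HSE-bla HeLa cells, 5 h compound incubation (37 C) precedes addition of LiveBLAzer B/G substrate; after 2.5 h at room temperature, fluorescence intensity indicates reporter induction.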

[8] = qHTS assay to identify small molecule agonists of the peroxisome proliferator-activated receptor delta (PPARd) signaling pathway - cell viability counter screen (AID 743211); further: nearly all actives have a fitted effect of over 55% in size
How it was run: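 Multiplexed format: after the 2 h room-temperature LiveBLAzer B/G FRET step, CellTiter-Glo was added to the same wells. Luminescence after 30 min gave cell viability; compound exposure was 17 h at 37C.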

[9] = qHTS assay for small molecule agonists of the antioxidant response element (ARE) signaling pathway - cell viability counter screen (AID 743203; calls by dose curve; further: nearly all actives have a fitted effect of over 55% in size)
How it was run: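 Compounds in DMSO were pinned onto ARE-bla HepG2 cells plated 5 hrs earlier at 2,000 cells/well. Sixteen hours later at 37C/5% CO2, CellTiter-Glo was added and luminescence measured after 30 min at room temperature.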

[10] = biological target: Peroxisome proliferator-activated receptor gamma (Homo sapiens) (UniProt P37231); experiment: qHTS assay to identify small molecule antagonists of the peroxisome proliferator-activated receptor gamma (PPARg) signaling pathway (AID 743191; calls by dose curve; further: series mostly up to about 63 µM; nearly all actives have a fitted effect of over 30% in size)
How it was run: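 Beta-lactamase reporter under UAS control in HEK293H PPARg-bla cells; compound treatment 17 h at 37C. Read-out: fluorescence intensity after 1 h room-temperature incubation with LiveBLAzer B/G FRET substrate.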

Measured: Potency

Chain of Aryl hydrocarbon receptor (Homo sapiens) (P35869 whole entry, looked up): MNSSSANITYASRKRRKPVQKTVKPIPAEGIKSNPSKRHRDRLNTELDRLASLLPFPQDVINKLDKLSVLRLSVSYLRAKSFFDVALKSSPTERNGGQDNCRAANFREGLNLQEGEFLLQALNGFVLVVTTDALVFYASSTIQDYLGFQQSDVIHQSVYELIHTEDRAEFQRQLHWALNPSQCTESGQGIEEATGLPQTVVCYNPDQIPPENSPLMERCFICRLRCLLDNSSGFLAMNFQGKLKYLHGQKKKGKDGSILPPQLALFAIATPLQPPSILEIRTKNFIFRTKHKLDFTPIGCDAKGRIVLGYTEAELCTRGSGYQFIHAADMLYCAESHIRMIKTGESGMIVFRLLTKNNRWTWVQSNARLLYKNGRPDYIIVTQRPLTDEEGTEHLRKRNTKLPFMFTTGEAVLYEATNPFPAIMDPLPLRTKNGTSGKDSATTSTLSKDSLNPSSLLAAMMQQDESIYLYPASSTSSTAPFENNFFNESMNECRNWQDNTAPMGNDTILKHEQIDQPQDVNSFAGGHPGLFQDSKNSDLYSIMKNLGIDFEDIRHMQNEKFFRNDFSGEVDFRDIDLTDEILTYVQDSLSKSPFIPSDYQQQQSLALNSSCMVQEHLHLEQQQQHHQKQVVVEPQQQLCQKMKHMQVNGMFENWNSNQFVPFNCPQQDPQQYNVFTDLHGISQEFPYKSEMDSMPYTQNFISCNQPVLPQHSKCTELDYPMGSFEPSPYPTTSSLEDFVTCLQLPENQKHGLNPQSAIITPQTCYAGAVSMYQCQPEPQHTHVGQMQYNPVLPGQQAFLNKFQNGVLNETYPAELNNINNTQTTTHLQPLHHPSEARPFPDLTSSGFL
Chain of Peroxisome proliferator-activated receptor gamma (Homo sapiens) (P37231 whole entry, looked up): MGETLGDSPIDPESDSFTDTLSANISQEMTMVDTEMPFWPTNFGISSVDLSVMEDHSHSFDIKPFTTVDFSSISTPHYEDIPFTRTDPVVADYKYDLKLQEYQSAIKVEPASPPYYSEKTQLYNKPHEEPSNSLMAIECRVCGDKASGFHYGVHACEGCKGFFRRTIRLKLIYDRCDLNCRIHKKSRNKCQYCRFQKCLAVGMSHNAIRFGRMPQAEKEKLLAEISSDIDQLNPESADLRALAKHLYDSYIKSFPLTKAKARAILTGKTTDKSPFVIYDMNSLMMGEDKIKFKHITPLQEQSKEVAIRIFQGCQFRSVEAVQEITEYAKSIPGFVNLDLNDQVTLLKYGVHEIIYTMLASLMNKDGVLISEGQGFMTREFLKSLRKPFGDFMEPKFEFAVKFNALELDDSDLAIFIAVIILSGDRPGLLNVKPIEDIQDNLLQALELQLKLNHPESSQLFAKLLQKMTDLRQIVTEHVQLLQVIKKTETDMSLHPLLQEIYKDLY

COc1cc2c3cc1Oc1cc(ccc1O)C[C@@H]1c4c(cc(OC)c(O)c4Oc4ccc(cc4)C[C@@H]3N(C)CC2)CC[N+]1(C)C
not listed: [9] | [10]
inactive: all other assays above

CC(=O)c1ccc2c(c1)CCCC2
not listed: [10]
inactive: all other assays above

NS(=O)(=O)c1cc2c(cc1Cl)NC(C(Cl)Cl)NS2(=O)=O (configuration not stated)
not listed: [5] | [7] | [10]
inactive: all other assays above

CCNC(=O)NCCCOc1cccc(CN2CCCCC2)c1
not listed: [4] | [6] | [10]
inactive: all other assays above

COc1cc([N+](=O)[O-])ccc1N
not listed: [2] | [4] | [10]
inactive: all other assays above

Cc1cccc(Nc2ccncc2S(=O)(=O)NC(=O)NC(C)C)c1
not listed: [3]
inactive: all other assays above

Cc1ccccc1N1CCN(CCc2nnc3n2CCCC3)CC1
not listed: [1]
inactive: all other assays above

O=C1NC2NC(=O)NC2N1 (configuration not stated)
not listed: [3]
inactive: all other assays above

CC(C)CCC(=O)CCC(C)C
not listed: [1] | [5] | [7]
inactive: all other assays above

CC(C)(C)NCCO
not listed: [1]
inactive: all other assays above

O=S(=O)(O)SSS(=O)(=O)O
inactive: [1] | [2] | [3] | [4] | [6] | [8]
